# Source: the supplement of paper PMC8728848
# Only a selection was taken, and the strongest signals are over-represented in it overall.
# B1: Blon2355mut (Bifidobacterium longum) (protein)
# chain: MVQEPTLEWHVIPEPTNVEPLVGTCSLPLSGTVVEQRGADDAEAVFARQLVDDIKRVCGGRWQVASGEVQREVTLRTSPSLDDWSYVLEVSPDGVVITGSGFEGVRDGVQTLRQIIRQIGLTIPCMVIRDRPAFSTRGYYLDVTRGRVPSMAWLKSWVDRLCFYKYNQFQLYIEHTFQFNGLSEVWRGADPLTSSDILELDSYCAARGIELVPSVSTFGHHYTALRTRQLRDLGEFPEDADRPFSLIERMTHHTLNITDERSYEFSTSLIDELMPLFRSRKFNICANETFDLGKGRSKQESAKRGVGAMYADFVERLCRHVDDRGHDVMVWADVALEHPEIIDTLPKNITWLNWQYEPNVDDGTTAALADAGATQMVCPAVWCWNALIPRIDDAWNNITRMARHGRAHDVSGMLVTDWGDFGHVNDPRMSVPGMIFGAQQSWNPDAELSEVDMLSRISTIEYGDHTGSVVGALRGASAKGGFSWSDLVTYLELDDGRGGCNTEIVRVMGCLEAYRNDLPQSGQARLADARVSMLRTLRDSILAGRELNGKLDDAAKDITQLLRVAGDPSSAAVWSLAIDGQRLLNRVGLALLAAHGVVRQDEAGIDAAKLADELECWTEQYSRLWHEVSRQSELARIQHVVWRAADVLRSI
# What was measured:
# Assay in all cases: glycan array binding signal (z-score within array); higher = stronger binding
# Details in all cases: glycan notation: IUPAC condensed, linker removed
# [1] = target: Fuc(a1-2)Gal(b1-3)GalNAc(b1-3)Gal
# Method in brief: (§1)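 From the Consortium for Functional Glycomics database, 3228 arrays were curated, keeping only those whose protein sequence was available. Binding is given as a within-array Z-score averaged across arrays sharing a protein sequence and across linkers. Negative Z-scores can be read as non-binding.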
# [2] = target: Fuc(a1-2)Gal(b1-3)GlcNAc(b1-2)Man(a1-3)[Fuc(a1-2)Gal(b1-3)GlcNAc(b1-2)Man(a1-6)]Man(b1-4)GlcNAc(b1-4)GlcNAc
# Method in brief: as §1
# [3] = target: Fuc(a1-2)Gal(b1-4)GlcNAc(b1-3)[Fuc(a1-2)Gal(b1-4)GlcNAc(b1-6)]GalNAc
# Method in brief: as §1
# [4] = target: Fuc(a1-2)Gal3S(b1-4)GlcNAc
# Method in brief: as §1
# [5] = target: Fuc(a1-2)[Gal(a1-3)]Gal(b1-4)Glc
# Method in brief: as §1
# [6] = target: Fuc(a1-2)[Gal(a1-3)]Gal(b1-4)GlcNAc(b1-2)Man(a1-3)[Fuc(a1-2)[Gal(a1-3)]Gal(b1-4)GlcNAc(b1-2)Man(a1-6)]Man(b1-4)GlcNAc(b1-4)GlcNAc
# Method in brief: as §1
# [7] = target: Fuc(a1-3)[Gal(b1-4)]GlcNAc(b1-4)Gal(b1-4)[Fuc(a1-3)]GlcNAc(b1-4)Gal(b1-4)[Fuc(a1-3)]GlcNAc
# Method in brief: as §1
# [8] = target: Fuc(a1-3)[Gal3S(b1-4)]GlcNAc6S
# Method in brief: as §1
# [9] = target: Fuc(a1-3)[GalNAc(b1-4)]GlcNAc
# Method in brief: as §1
# [10] = target: Gal(a1-3)Fuc(a1-2)Gal(b1-4)GlcNAc(b1-3)[Gal(a1-3)Fuc(a1-2)Gal(b1-4)GlcNAc(b1-6)]GalNAc
# Method in brief: as §1
# [11] = target: Gal(a1-3)[Gal(a1-4)]Gal(b1-4)GlcNAc
# Method in brief: as §1
# [12] = target: Gal(b1-3)GalNAc(a1-3)[Fuc(a1-2)]Gal(b1-4)Glc
# Method in brief: as §1
# [13] = target: Gal(b1-3)[Fuc(a1-4)]GlcNAc(b1-3)Gal(b1-3)[Fuc(a1-4)]GlcNAc
# Method in brief: as §1
# [14] = target: Gal(b1-4)GalNAc(b1-3)[Fuc(a1-2)]Gal(b1-4)GlcNAc
# Method in brief: as §1
# [15] = target: Gal(b1-4)GlcNAc(b1-2)Man(a1-3)[Gal(b1-4)GlcNAc(b1-2)Man(a1-6)]Man(b1-4)GlcNAc(b1-4)GlcNAc
# Method in brief: as §1
# [16] = target: Gal(b1-4)GlcNAc(b1-2)Man(a1-3)[Gal(b1-4)GlcNAc(b1-2)Man(a1-6)][GlcNAc(b1-4)]Man(b1-4)GlcNAc(b1-4)[Fuc(a1-6)]GlcNAc
# Method in brief: as §1
# [17] = target: Gal(b1-4)GlcNAc(b1-2)[Gal(b1-4)GlcNAc(b1-6)]Man(a1-6)[GlcNAc(b1-4)][Gal(b1-4)GlcNAc(b1-2)[Gal(b1-4)GlcNAc(b1-4)]Man(a1-3)]Man(b1-4)GlcNAc(b1-4)[Fuc(a1-6)]GlcNAc
# Method in brief: as §1
# [18] = target: Gal(b1-4)GlcNAc(b1-3)Gal(b1-3)GlcNAc
# Method in brief: as §1
# [19] = target: Gal(b1-4)GlcNAc(b1-3)Gal(b1-4)Glc
# Method in brief: as §1
# Gal3S(b1-4)Glc = target: Gal3S(b1-4)Glc
# Method in brief: as §1
# [20] = target: Gal3S(b1-4)[Fuc(a1-3)]Glc6S
# Method in brief: as §1
# Gal4S6S(b1-4)GlcNAc = target: Gal4S6S(b1-4)GlcNAc
# Method in brief: as §1
# Gal6S(b1-4)Glc6S = target: Gal6S(b1-4)Glc6S
# Method in brief: as §1
# GalNAc(b1-3)GlcNAc = target: GalNAc(b1-3)GlcNAc
# Method in brief: as §1
# GalNAc(b1-4)GlcNAc = target: GalNAc(b1-4)GlcNAc
# Method in brief: as §1
# [21] = target: GalNAc(b1-4)GlcNAc(b1-3)GalNAc(b1-4)GlcNAc
# Method in brief: as §1
# GalNAc6S(b1-4)GlcNAc = target: GalNAc6S(b1-4)GlcNAc
# Method in brief: as §1
# [22] = target: Glc(a1-4)Glc(a1-4)Glc(a1-4)Glc
# Method in brief: as §1
# [23] = target: GlcNAc(a1-4)Gal(b1-4)GlcNAc
# Method in brief: as §1
# [24] = target: GlcNAc(a1-4)Gal(b1-4)GlcNAc(b1-3)Gal(b1-4)GlcNAc
# Method in brief: as §1
# [25] = target: GlcNAc(b1-2)Man(a1-3)[GlcNAc(b1-2)Man(a1-6)]Man(b1-4)GlcNAc(b1-4)GlcNAc
# Method in brief: as §1
# [26] = target: GlcNAc(b1-3)Gal(b1-4)GlcNAc(b1-3)Gal(b1-4)GlcNAc(b1-3)Gal(b1-4)GlcNAc(b1-3)Gal(b1-4)GlcNAc(b1-2)Man(a1-3)[GlcNAc(b1-3)Gal(b1-4)GlcNAc(b1-3)Gal(b1-4)GlcNAc(b1-3)Gal(b1-4)GlcNAc(b1-3)Gal(b1-4)GlcNAc(b1-2)Man(a1-6)]Man(b1-4)GlcNAc(b1-4)[Fuc(a1-6)]GlcNAc
# Method in brief: as §1
# [27] = target: GlcNAc(b1-3)Gal(b1-4)GlcNAc(b1-3)[GlcNAc(b1-3)Gal(b1-4)GlcNAc(b1-3)]GalNAc
# Method in brief: as §1
# [28] = target: GlcNAc(b1-3)[GlcNAc(b1-6)]GalNAc
# Method in brief: as §1
# [29] = target: Neu5Ac(a2-3)Gal(b1-3)[Fuc(a1-4)]GlcNAc(b1-3)Gal(b1-3)[Fuc(a1-4)]GlcNAc
# Method in brief: as §1
# [30] = target: Neu5Ac(a2-3)Gal(b1-3)[Neu5Ac(a2-6)]GlcNAc(b1-3)[Fuc(a1-3)[Gal(b1-4)]GlcNAc(b1-6)]Gal(b1-4)Glc
# Method in brief: as §1
# Neu5Ac(a2-3)Gal(b1-4)Glc = target: Neu5Ac(a2-3)Gal(b1-4)Glc
# Method in brief: as §1
# [31] = target: Neu5Ac(a2-3)Gal(b1-4)[Fuc(a1-3)]GlcNAc(b1-2)Man
# Method in brief: as §1
# [32] = target: Neu5Ac(a2-3)Gal(b1-4)[Fuc(a1-3)]GlcNAc(b1-6)[Neu5Ac(a2-3)Gal(b1-3)]GalNAc
# Method in brief: as §1
# [33] = target: Neu5Ac(a2-6)Gal(b1-4)GlcNAc(b1-2)Man(a1-3)[Gal(b1-4)GlcNAc(b1-2)Man(a1-6)]Man(b1-4)GlcNAc(b1-4)GlcNAc
# Method in brief: as §1
# [34] = target: Neu5Ac(a2-6)GalNAc(b1-4)GlcNAc6S
# Method in brief: as §1
# [35] = target: Neu5Ac9Ac(a2-6)Gal(b1-4)GlcNAc
# Method in brief: as §1
binder,measurement,setting,value
B1,glycan array binding signal (z-score),[1],4.04
same,glycan array binding signal (z-score),[2],2.69
same,glycan array binding signal (z-score),[3],-0.88
same,glycan array binding signal (z-score),[4],-0.915
same,glycan array binding signal (z-score),[5],-0.428
same,glycan array binding signal (z-score),[6],-0.395
same,glycan array binding signal (z-score),[7],-0.166
same,glycan array binding signal (z-score),[8],0.088
same,glycan array binding signal (z-score),[9],3.72
same,glycan array binding signal (z-score),[10],-1.04
same,glycan array binding signal (z-score),[11],3.31
same,glycan array binding signal (z-score),[12],-1.53
same,glycan array binding signal (z-score),[13],-1.02
same,glycan array binding signal (z-score),[14],0.202
same,glycan array binding signal (z-score),[15],-0.374
same,glycan array binding signal (z-score),[16],-0.951
same,glycan array binding signal (z-score),[17],-0.768
same,glycan array binding signal (z-score),[18],-1.26
same,glycan array binding signal (z-score),[19],1.06
same,glycan array binding signal (z-score),Gal3S(b1-4)Glc,2.74
same,glycan array binding signal (z-score),[20],3.52
same,glycan array binding signal (z-score),Gal4S6S(b1-4)GlcNAc,0.175
same,glycan array binding signal (z-score),Gal6S(b1-4)Glc6S,1.48
same,glycan array binding signal (z-score),GalNAc(b1-3)GlcNAc,0.179
same,glycan array binding signal (z-score),GalNAc(b1-4)GlcNAc,3.04
same,glycan array binding signal (z-score),[21],0.796
same,glycan array binding signal (z-score),GalNAc6S(b1-4)GlcNAc,-0.569
same,glycan array binding signal (z-score),[22],2.06
same,glycan array binding signal (z-score),[23],-0.637
same,glycan array binding signal (z-score),[24],-0.378
same,glycan array binding signal (z-score),[25],-0.111
same,glycan array binding signal (z-score),[26],1.1
same,glycan array binding signal (z-score),[27],3.84
same,glycan array binding signal (z-score),[28],-0.847
same,glycan array binding signal (z-score),[29],-0.494
same,glycan array binding signal (z-score),[30],4.03
same,glycan array binding signal (z-score),Neu5Ac(a2-3)Gal(b1-4)Glc,3.29
same,glycan array binding signal (z-score),[31],1.4
same,glycan array binding signal (z-score),[32],1.6
same,glycan array binding signal (z-score),[33],-0.73
same,glycan array binding signal (z-score),[34],-0.126
same,glycan array binding signal (z-score),[35],3.4
